Results taken from PubChem BioAssay (NCI).
This is part of a sample that, as a whole, favours compounds with a hit. Of some 83,000 tested, about 20% had one in any assay.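 Method: cells in 96-well plates; compound added at one concentration; 48 h incubation; percent growth measured; values under 10 scored active.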 A number with no mark means an inactive call. Active and inactive are the calls of the source.

Tested on: KM12 colon
Test: NCI-60 one-dose screen, 48 h (100 = growth as untreated, 0 = no growth, -100 = all killed)
Settings: 10 µM unless noted

SMILES | growth
COc1cccc(/C=C2\COc3ccc(-c4ccccc4)cc3C2=O)c1 | -37.3% (active)
O=C1Nc2ccccc2/C1=C\c1cccc(/C=C2/C(=O)Nc3ccccc32)n1 | -83.1% (active)
COc1ccc(C(=O)c2cc3c(N)c(C(=O)Nc4ccc(Br)cc4)sc3nc2C)cc1 | 72%
O=S(=O)(O)c1cc(O)c2c(N=Nc3ccc(Nc4ccccc4)c4c(S(=O)(=O)O)cccc34)cc(S(=O)(=O)O)cc2c1 | 101%
NC(=S)N/N=C(\c1ccc(Cl)cc1)C1CC1 | 100%
CCNNC(=O)[C@@H]1[C@H](c2cc(OC)c(OC)c(OC)c2)c2cc3c(cc2[C@H](O)[C@H]1CO)OCO3 | -5.82% (active)
COc1cc2nc(-c3ccc(C(F)(F)F)cc3)cc(OCCN3CCCC3)c2cc1OC | 93.7%
Clc1ccc2c(c1)c(-c1ccccc1)nc1nncn12 | 103%
O=S(=O)(c1ccc(N/N=C\c2ccccc2)cc1)c1ccc(N/N=C/c2ccccc2)cc1 | 66.9%
CN1C(=O)N(C)[C@H]2NC(NN)=N[C@H]21 | 105%
COc1ccc(C(O)c2cc3c(N)c(C(=O)Nc4ccccc4)sc3nc2C)cc1 (stereo not given) | 3.05% (active)
COc1cc(C2CC(c3cccc(Nc4ccncc4)c3)=NN2c2cc(Cl)cc(Cl)c2)cc(OC)c1OC (stereo not given) | -75.7% (active)
Cc1cccc(Oc2ccc(Nc3ncnc4ccc(NC(=O)CN(C)C)cc34)cc2Cl)c1 | 35.1%
O=C(CN1CCOCC1)Nc1ccc2ncnc(Nc3ccc(Oc4cccc(F)c4)c(Cl)c3)c2c1 | 90.1%
Cc1cccc(Oc2ccc(Nc3ncnc4ccc(NC(=O)CNCCO)cc34)cc2Cl)c1 | 76.8%
COc1cc(/C=C2\C(=O)N(Cc3ccc(Cl)cc3)c3ccccc32)cc(OC)c1OC | 15.5%
Cc1ccc(O)c(C(=O)O)c1 | 108%
Cc1nccc2c3ccc(OCc4cn(-c5ccc(Cl)cc5)nn4)cc3n(CCCc3ccccc3)c12 | 35.2%

SMILES | growth
O=[N+]([O-])c1cccc(-c2nc(-c3ccc(Cl)cc3Cl)cn2-c2ccccc2)c1 | -64.4% (active)
CC(C)CCSc1nc(NNC(N)=O)c(C#N)c(-c2ccccc2)n1 | 110%
O=C1C(=O)c2c(nc3ncccn23)-c2ccccc21 | -62.6% (active)
Cc1c2c(cc[n+]1Cc1ccc(F)cc1)c1ccc(OCc3cccc(F)c3)cc1n2Cc1cccc(F)c1 | -98.8% (active)
CCOC(=O)C1=C(C)NC(C)=C(C(=O)OCC)C1c1cc(Br)c(O)c(OC)c1 | 23.6%
COc1cc(C(=O)c2cnc(-c3ccc4cc[nH]c4c3)[nH]2)cc(OC)c1OC | -9.92% (active)
O=c1[nH]nc(-c2ccc(Br)cc2)cc1Cc1ccc(O)cc1 | 108%
S=c1[nH]cccc1-c1nnc2n1Nc1nc3ccccc3cc1CS2 | 109%
COc1cccc(CCC(=O)c2cc3c(N)c(C(=O)Nc4cccc(Cl)c4C)sc3nc2C)c1 | 19.6%
O=C1Nc2cc(-c3ccncc3)ccc2/C1=C/c1ccc[nH]1 | 33.1%
COc1ccc(-c2nn(Cc3ccccc3)c3c2-c2oncc2CC3)cc1OC | 99.6%
CN1CCN(CC#CCNC(=O)[C@]23CCC(C)(C)C[C@H]2C2=CC[C@@H]4[C@@]5(C)Cc6c([nH]c7ccccc67)C(C)(C)[C@@H]5CC[C@@]4(C)[C@]2(C)CC3)CC1 | 52.3%
NC(=O)c1cccc(-n2ccc3cc(NC(=O)Nc4cc(C(F)(F)F)cc(C(F)(F)F)c4)ccc32)n1 | 11.7%
COc1cc(C(=O)/C=C/c2c(C)n([O-])c3ccc(Cl)cc3[n+]2=O)cc(OC)c1OC | 73.1%
O=C(CNCCO)Nc1ccc2ncnc(Nc3ccc(OCc4cccc(F)c4)c(Cl)c3)c2c1 | 87%
CC[C@@]12C=CCN3CC[C@]4(c5cc(NC(=O)COc6cc(OCC(=O)Nc7cc8c(cc7OC)N(C)[C@H]7[C@@](O)(C(=O)OC)[C@H](OC(C)=O)[C@]9(CC)C=CCN%10CC[C@]87[C@@H]%109)cc7oc(-c8ccccc8)cc(=O)c67)c(OC)cc5N(C)[C@@H]4[C@](O)(C(=O)OC)[C@H]1OC(C)=O)[C@H]32 | -39.3% (active)
Cc1cc2nc(-c3ccccc3)c(-c3ccccc3)nc2cc1C | 104%
